Assay results reported in PubChem BioAssay (Tox21).
Inconclusive results are not listed. Calls of active or inactive are those of the source. Unless noted, calls come from the whole dose curve; as a rule, active = well fitted curve in the direction sought with a large enough effect in the repeat runs; inconclusive = weak or mixed curves; inactive = no such curve, though single readings can be large; an effect the other way counts as inactive or inconclusive.

Assays:
[1] = qHTS assay to identify small molecule antagonists of the estrogen receptor alpha (ER-alpha) signaling pathway using the BG1 cell line in the presence of 0.1 nM 17-beta-estradiol - cell viability counter screen (AID 1259241); note: nearly all actives have a fitted effect of over 40% in size
Summary of the method: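 The cell line endogenously expresses full-length ER-alpha and carries four EREs driving luciferase. Cells are cultured 5 days hormone-free, treated 22 hr with compounds and 0.1 nM estradiol, then viability is read by fluorescence.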

[2] = qHTS assay to identify small molecule antagonists of the androgen receptor (AR) signaling pathway using the MDA cell line in the presence of 0.5 nM R1881 - cell viability counter screen (AID 1259242); note: nearly all actives have a fitted effect of over 45% in size
Summary of the method: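 R1881 at 0.5 nM final stimulated MDA-kb2 cells during 16 hr compound treatment at 37C. Cytotoxicity read: CellTiter-Fluor fluorescence after 30 min.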

[3] = target: Androgen receptor (Homo sapiens) (UniProt P10275); assay: qHTS assay to identify small molecule antagonists of the androgen receptor (AR) signaling pathway using the MDA cell line in the presence of 0.5 nM R1881 (AID 1259243); note: nearly all actives have a fitted effect of over 50% in size; note: potency is the fitted concentration of half-maximal effect
Summary of the method: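 We exposed MDA-kb2 cells to compounds under 0.5 nM R1881 stimulation for 16 hr at 37C and quantified MMTV-driven luciferase by luminescence.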

[4] = target: Estrogen receptor (Homo sapiens) (UniProt P03372); assay: qHTS assay to identify small molecule antagonists of the estrogen receptor alpha (ER-alpha) signaling pathway using the BG1 cell line in the presence of 0.1 nM 17-beta-estradiol (AID 1259244); note: nearly all actives have a fitted effect of over 50% in size
Summary of the method: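 VM7Luc4E2; 4xERE-luciferase; 0.1 nM E2 final; 22 h co-incubation, 37C; ONE-Glo luminescence after 30 min at room temperature.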

[5] = qHTS assay to identify small molecule HDAC inhibitors (AID 1259364);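 note: wild-type HCT-116 cells with endogenous class I/II HDAC activity; top concentration of the series differs between compounds; nearly all actives have a fitted effect of over 45% in size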
Summary of the method: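 Relative class I and II HDAC activity is taken from the luminogenic signal in HCT-116 cells, with compound exposure 2 hr and reagent development 30 min at room temperature.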

[6] = qHTS assay to identify small molecule HDAC inhibitors - cell viability counter screen (AID 1259365); note: series mostly up to about 92 µM; nearly all actives have a fitted effect of over 50% in size
Summary of the method: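 Viability readout: CellTiter-Glo luminescence. Wild-type HCT-116 cells, 2hr compound treatment following overnight attachment at 37 C.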

[7] = qHTS assay to identify small molecule agonists of the sonic hedgehog signaling (Shh) pathway - cell viability counter screen (AID 1259366); note: nearly all actives have a fitted effect of over 50% in size
Summary of the method: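 Viability measured fluorometrically (CellTiter-Fluor, 1hr, 37C) in 3T3 Gli1-Luc reporter cells after 23hr compound exposure within a 24hr incubation at 37C/5% CO2.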

[8] = qHTS assay to identify small molecule antagonists of the sonic hedgehog signaling (Shh) pathway - cell viability counter screen (AID 1259367); note: nearly all actives have a fitted effect of over 55% in size
Summary of the method: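 After a 4 hr settling period, 3T3 Gli1-Luc cells were treated with DMSO-dissolved chemicals and conditioned medium, kept 24 hr at 37C in 5% CO2, and assayed for viability by CellTiter-Fluor fluorescence following 1 hr reagent incubation.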

[9] = qHTS assay to identify small molecule agonists of the sonic hedgehog signaling (Shh) pathway (AID 1259368; calls by dose curve;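 note: NIH/3T3-derived 3T3Gli1-Luc cells carrying a stable Gli1-driven firefly luciferase reporter; series mostly up to about 92 µM; nearly all actives have a fitted effect of over 15% in size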)
Summary of the method: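 Mouse fibroblast (NIH/3T3) reporter cells with stably integrated Gli1-Luc were treated 24 hr with compound; firefly luciferase luminescence served as the read-out.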

[10] = qHTS assay to identify small molecule antagonists of the sonic hedgehog signaling (Shh) pathway (AID 1259369; calls by dose curve; note: nearly all actives have a fitted effect of over 45% in size; note: potency is the fitted concentration of half-maximal effect)
Summary of the method: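 Conditioned medium drives Shh signalling in 3T3Gli1-Luc cells; compounds in DMSO co-applied, 24hr at 37 C, then luciferase luminescence.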

[11] = target: Estrogen receptor beta (Homo sapiens) (UniProt Q92731); assay: qHTS assay to identify small molecule antagonists of the estrogen receptor beta (ER-beta) signaling pathway (AID 1259378; active = well fitted inhibition curve with a large enough effect in the signal ratio in the repeat runs, not every such curve was filed as active; the % refers to the signal ratio; note: potency is the fitted concentration of half-maximal effect)
Summary of the method: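 ER-beta-UAS-bla HEK293T (GripTite) cells in 2% charcoal-stripped FBS medium were preincubated 6 hr at 37C, dosed with compound, then stimulated with 1 nM E2 (final) for 16 hr; beta-lactamase reporter read by B/G FRET fluorescence after 2 hr substrate loading.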

[12] = qHTS assay to identify small molecule agonists of the androgen receptor (AR) signaling pathway in the presence of an antagonist - cell viability counter screen (AID 1259379);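 note: MDA-kb2 human breast cancer cells carrying an MMTV luciferase reporter; series mostly up to about 92 µM; nearly all actives have a fitted effect of over 25% in size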
Summary of the method: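 A CellTiter-Fluor read-out measured viability of MDA-kb2 reporter cells (MMTV promoter with AR and GR response elements). Treatment: nilutamide 3.0uM final with compounds at 15 concentrations, 16 hr, 37C, 0% CO2.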

[13] = qHTS assay to identify small molecule agonists of the estrogen receptor beta (ER-beta) signaling pathway - cell viability counter screen (AID 1259380); note: nearly all actives have a fitted effect of over 30% in size; note: potency is the fitted concentration of half-maximal effect
Summary of the method: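 Cells used were ER-beta-UAS-bla HEK293T in medium with 2% charcoal-stripped FBS. They were treated for 16 hr at 37C. Viability came from CellTiter-Glo luminescence.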

[14] = target: Androgen receptor (Homo sapiens) (UniProt P10275); assay: qHTS assay to identify small molecule agonists of the androgen receptor (AR) signaling pathway in the presence of an antagonist (AID 1259381; calls by dose curve; note: nearly all actives have a fitted effect of over 15% in size)
Summary of the method: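 Using human MDA-kb2 cells with an MMTV promoter–luciferase construct (AR and GR response elements), agonist activity is scored under 3.0uM nilutamide (final) co-treatment; 16hr incubation, 37C, luminescence readout via ONE-Glo.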

[15] = qHTS assay to identify small molecule antagonists of the estrogen receptor beta (ER-beta) signaling pathway - cell viability counter screen (AID 1259382); note: series mostly up to about 92 µM; nearly all actives have a fitted effect of over 55% in size
Summary of the method: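 Agonist-stimulated (1nM E2) ER-beta-UAS-bla HEK293T cells are incubated with library compounds for 16 hr at 37C. Cell viability is then assessed in the reporter-assay wells by adding CellTiter-Glo and reading luminescence after 30 min.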

[16] = target: Estrogen receptor (Homo sapiens) (UniProt P03372); assay: qHTS assay to identify small molecule agonists of the estrogen receptor alpha (ER-alpha) signaling pathway in the presence of an antagonist (AID 1259383; calls by dose curve; note: top concentration of the series differs between compounds; nearly all actives have a fitted effect of over 15% in size)
Summary of the method: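 Using VM7Luc4E2 cells seeded 24hr before treatment, antagonist ICI-182,780 (10.0nM final) was added, followed by compounds at 15 concentrations. Plates incubated 22hr; ONE-Glo luminescence quantified reporter activity.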

[17] = target: Estrogen receptor beta (Homo sapiens) (UniProt Q92731); assay: qHTS assay to identify small molecule agonists of the estrogen receptor beta (ER-beta) signaling pathway (AID 1259377; active = well fitted activation curve with a large enough effect in the signal ratio in the repeat runs, not every such curve was filed as active; the % refers to the signal ratio)
Summary of the method: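 A UAS-controlled beta-lactamase reporter in ER-beta-UAS-bla HEK293T cells reports receptor activation. Compounds act for 16 hr at 37C in 2% charcoal-stripped serum, and a FRET substrate is read by fluorescence after 2 hours.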

[18] = qHTS assay to identify small molecule agonists or antagonists of the thyroid stimulating hormone receptor (TSHR) signaling pathway - wild type cell line counter screen (AID 1259384; calls by dose curve)
Summary of the method: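 Wild-type HEK293 cells were plated 18 h at 37 C/5% CO2, pin-dosed with compound plus Ro20-1724 medium, held 30 min at room temperature, then given cAMP-d2 and anti-cAMP-cryptate; fluorescence was read after 1 h. Fifteen concentrations, triplicate.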

[19] = target: Thyrotropin receptor (Homo sapiens) (UniProt P16473); assay: qHTS assay to identify small molecule antagonists of the thyroid stimulating hormone receptor (TSHR) signaling pathway (AID 1259385; calls by dose curve; note: nearly all actives have a fitted effect of over 20% in size)
Summary of the method: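 TSHR-HEK293 cells were plated and held 18 h at 37C/5% CO2, then given compound plus Ro20-1724 and stimulated with TSH at 1.5 ng/mL final. After 30 min at room temperature, cAMP was detected with cAMP-d2/anti-cAMP-cryptate (1 h) by fluorescence.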

[20] = qHTS assay to identify small molecule phospholipidosis (PLD) inducers (AID 1259344; active = well fitted curve in the direction sought with a large enough effect; an effect the other way counts as inactive or inconclusive)
Summary of the method: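 HepG2 cells grown on collagen I take up LipidTOX Red while exposed to compound for 24 h; after fixation they are imaged at 20x and pit metrics are extracted.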

Measured: Potency

Thyrotropin receptor (Homo sapiens), sequence (P16473 whole entry, looked up): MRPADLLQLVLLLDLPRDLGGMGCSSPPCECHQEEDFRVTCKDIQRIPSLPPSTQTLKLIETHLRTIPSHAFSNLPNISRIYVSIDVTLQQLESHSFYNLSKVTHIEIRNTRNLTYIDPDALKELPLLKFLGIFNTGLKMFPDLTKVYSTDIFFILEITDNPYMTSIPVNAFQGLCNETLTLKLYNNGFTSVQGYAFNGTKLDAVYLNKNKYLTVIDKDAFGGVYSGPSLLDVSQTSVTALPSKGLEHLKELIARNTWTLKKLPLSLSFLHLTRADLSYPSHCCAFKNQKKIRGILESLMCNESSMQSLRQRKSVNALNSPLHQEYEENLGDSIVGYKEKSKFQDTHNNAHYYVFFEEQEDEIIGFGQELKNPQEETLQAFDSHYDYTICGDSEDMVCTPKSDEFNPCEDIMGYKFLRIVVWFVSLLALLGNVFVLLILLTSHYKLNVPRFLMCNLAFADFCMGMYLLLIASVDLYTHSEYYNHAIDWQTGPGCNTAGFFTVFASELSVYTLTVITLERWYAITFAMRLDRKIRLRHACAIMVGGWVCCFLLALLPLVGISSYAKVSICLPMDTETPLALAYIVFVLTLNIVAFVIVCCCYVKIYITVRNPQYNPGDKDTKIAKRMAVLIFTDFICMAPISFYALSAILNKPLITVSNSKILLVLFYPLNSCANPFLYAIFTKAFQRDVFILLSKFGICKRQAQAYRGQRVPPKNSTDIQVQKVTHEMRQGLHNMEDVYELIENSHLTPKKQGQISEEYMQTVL
Estrogen receptor (Homo sapiens), sequence (P03372 whole entry, looked up): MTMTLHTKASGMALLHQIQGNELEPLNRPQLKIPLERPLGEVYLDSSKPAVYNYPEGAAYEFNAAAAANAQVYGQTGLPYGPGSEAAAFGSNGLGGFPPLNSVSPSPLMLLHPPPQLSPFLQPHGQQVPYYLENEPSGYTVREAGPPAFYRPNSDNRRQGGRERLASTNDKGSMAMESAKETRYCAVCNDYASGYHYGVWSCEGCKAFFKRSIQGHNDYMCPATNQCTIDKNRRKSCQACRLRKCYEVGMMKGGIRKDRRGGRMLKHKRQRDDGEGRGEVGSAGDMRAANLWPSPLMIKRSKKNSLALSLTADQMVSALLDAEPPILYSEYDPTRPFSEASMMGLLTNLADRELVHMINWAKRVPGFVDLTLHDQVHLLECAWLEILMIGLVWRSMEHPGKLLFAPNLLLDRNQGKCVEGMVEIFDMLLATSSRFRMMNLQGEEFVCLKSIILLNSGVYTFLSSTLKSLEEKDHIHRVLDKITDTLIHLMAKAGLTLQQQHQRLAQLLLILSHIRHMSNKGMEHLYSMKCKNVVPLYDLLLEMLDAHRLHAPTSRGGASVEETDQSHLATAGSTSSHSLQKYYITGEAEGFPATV
Androgen receptor (Homo sapiens), sequence (P10275 whole entry, looked up): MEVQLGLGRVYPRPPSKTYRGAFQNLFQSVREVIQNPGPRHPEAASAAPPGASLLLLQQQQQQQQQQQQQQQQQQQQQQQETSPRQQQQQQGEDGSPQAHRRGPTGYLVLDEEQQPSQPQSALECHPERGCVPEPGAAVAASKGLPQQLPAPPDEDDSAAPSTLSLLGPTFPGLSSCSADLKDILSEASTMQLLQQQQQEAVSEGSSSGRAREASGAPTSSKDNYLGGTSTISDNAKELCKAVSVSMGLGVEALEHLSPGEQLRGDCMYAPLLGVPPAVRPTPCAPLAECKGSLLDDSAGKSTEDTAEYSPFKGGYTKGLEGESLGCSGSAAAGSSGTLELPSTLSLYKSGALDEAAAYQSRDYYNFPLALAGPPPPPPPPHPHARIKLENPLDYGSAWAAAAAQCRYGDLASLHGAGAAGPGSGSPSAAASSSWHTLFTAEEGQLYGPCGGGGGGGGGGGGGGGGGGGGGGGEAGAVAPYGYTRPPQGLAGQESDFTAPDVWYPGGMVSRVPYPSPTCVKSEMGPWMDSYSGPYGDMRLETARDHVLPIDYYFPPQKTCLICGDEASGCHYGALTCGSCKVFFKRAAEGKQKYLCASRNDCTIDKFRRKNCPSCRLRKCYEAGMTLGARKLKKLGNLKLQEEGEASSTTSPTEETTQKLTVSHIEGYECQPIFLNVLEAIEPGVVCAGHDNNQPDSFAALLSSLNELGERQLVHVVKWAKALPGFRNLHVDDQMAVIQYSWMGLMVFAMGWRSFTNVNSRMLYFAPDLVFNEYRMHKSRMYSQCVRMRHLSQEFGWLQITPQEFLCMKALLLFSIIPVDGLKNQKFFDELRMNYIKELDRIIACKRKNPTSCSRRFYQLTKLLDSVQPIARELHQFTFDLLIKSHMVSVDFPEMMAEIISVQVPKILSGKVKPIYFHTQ
Estrogen receptor beta (Homo sapiens), sequence (Q92731 whole entry, looked up): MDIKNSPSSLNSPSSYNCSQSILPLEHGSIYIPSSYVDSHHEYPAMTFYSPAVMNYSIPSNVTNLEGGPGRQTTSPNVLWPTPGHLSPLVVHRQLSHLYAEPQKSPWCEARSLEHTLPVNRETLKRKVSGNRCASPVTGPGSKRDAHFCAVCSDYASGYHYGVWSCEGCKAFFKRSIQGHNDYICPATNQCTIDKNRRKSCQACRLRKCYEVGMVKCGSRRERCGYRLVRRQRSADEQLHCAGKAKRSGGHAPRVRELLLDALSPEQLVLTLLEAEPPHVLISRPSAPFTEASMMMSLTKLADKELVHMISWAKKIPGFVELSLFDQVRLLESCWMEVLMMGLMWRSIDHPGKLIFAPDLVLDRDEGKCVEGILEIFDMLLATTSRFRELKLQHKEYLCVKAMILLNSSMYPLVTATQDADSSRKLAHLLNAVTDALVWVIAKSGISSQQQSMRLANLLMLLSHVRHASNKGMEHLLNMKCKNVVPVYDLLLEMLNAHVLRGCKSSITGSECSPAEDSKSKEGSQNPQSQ

CCCCCCI
inactive: [1] | [2] | [3] | [4] | [5] | [6] | [7] | [8] | [9] | [10] | [11] | [12] | [13] | [14] | [15] | [16]

CC1COC2(c3ccccc3Cl)c3cc(Cl)ccc3NC(=O)CN12 (centres undefined)
active: [10] 29.8 µM | [11] 26.6 µM
inactive: [1] | [2] | [3] | [5] | [6] | [7] | [8] | [9] | [17] | [12] | [14] | [15] | [16] | [18] | [19]

Fc1cc(Br)ccc1CBr
inactive: [1] | [2] | [3] | [4] | [5] | [6] | [7] | [8] | [9] | [10] | [17] | [11] | [12] | [13] | [14] | [15] | [16] | [19]

CC(C(O)c1ccccc1)N(C)C/C=C/c1ccccc1 (centres undefined)
inactive: [1] | [2] | [3] | [4] | [5] | [6] | [7] | [8] | [9] | [10] | [11] | [12] | [14] | [15] | [16] | [18]

CNC(=O)Oc1ccccc1C1OCCO1
inactive: [1] | [2] | [3] | [4] | [5] | [6] | [7] | [8] | [9] | [10] | [17] | [11] | [12] | [13] | [14] | [15] | [16]

COc1ccc2c(c1OC)CN1CCc3cc4c(cc3C1C2)OCO4 (centres undefined)
active: [3] 26.6 µM | [13] 9.44 µM
inactive: [1] | [2] | [20] | [5] | [6] | [7] | [8] | [9] | [12] | [14] | [15] | [16] | [19]

c1cc2c(c(N3CCNCC3)c1)OCCO2
inactive: [1] | [2] | [3] | [4] | [20] | [5] | [6] | [7] | [8] | [9] | [10] | [17] | [11] | [12] | [13] | [14] | [15] | [16] | [18] | [19]
